# Records with an inconclusive call do not appear. Entries that show only a call come without a potency. Active and inactive are the calls of the source. Calls follow the shape of the full dose curve.
# Assay: qHTS assay for small molecule disruptors of the mitochondrial membrane potential - cell viability (AID 720634);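 also: human HepG2 liver cancer cells; nearly all actives have a fitted effect of over 20% in size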
# Details: HepG2 viability, ATP luminescence (CellTiter-Glo), 1 h; series mostly up to 83.2 µM
# Text: U.S. Tox21 Program National Center for Advancing Translational Sciences [NCATS] NIH Chemical Genomics Center [NCGC] U.S. Environmental Protection Agency [EPA] National Institutes of Environmental Health Sciences [NIEHS] National Toxicology Program [NTP] U.S. Food and Drug Administration [FDA] Tox21 Assay Overview: Mitochondrial membrane potential (MMP), one of the parameters for mitochondrial function, is generated by mitochondrial electron transport chain that creates an electrochemical gradient by a series of redox reactions. This gradient drives the synthesis of ATP, a crucial molecule for various cellular processes. Measuring MMP in living cells is commonly used to assess the effect of chemicals on mitochondrial function; decreases in MMP can be detected using lipophilic cationic fluorescent dyes. […] The dye accumulates in the mitochondria of healthy cells as aggregates, with red fluorescence. The mitochondrial potential decreases and the dye could not accumulate in the mitochondria and remains in the cytoplasm in monomers, with green fluorescence. In addition to the mitochondrial potential assay, these cells were also used to test the cytotoxicity by determining the cell viability in the culture based on the quantitation of ATP present. The cytotoxicity was measured in the same assay well of MMP assay.
# Tox21 Assay Protocol Summary: 2,000 HepG2 cells in 5 uL/well were dispensed into black, clear-bottom 1536-well plates using a Multidrop Combi (Thermo Scientific) dispenser. The assay plates were incubated for an overnight at 37 C to allow cells to attach to the wells, followed by the transfer of 23 nL compound or DMSO vehicle by a pin tool (Kalypsys). The plates were incubated for 1 hr at 37 C and 5% CO2, followed by the addition of 5 uL of 2X m-MPI dye into each well using Flying Reagent Dispenser (Aurora Discovery) and then CellTiter-Glo reagent was added at 4 uL/well and incubated 30 min at room temperature. Then luminescence intensity was quantified on a ViewLux CCD-based plate reader.
row,Structure (SMILES),Potency
1,CCCN(CC)C(CC)C(=O)Nc1c(C)cccc1C (stereo not given),inactive
2,O=P(O)(O)OC(CO)CO,inactive
3,C=C1CC[C@@H]2[C@](C)(CO)[C@H](O)CC[C@@]2(C)[C@@H]1C/C=C1/C(=O)OC[C@H]1O,inactive
4,CCCCCCCCCCCCCCCCCCCCCC(=O)Nc1ccn([C@@H]2O[C@H](CO)[C@@H](O)[C@@H]2O)c(=O)n1,inactive
5,COc1cc(/C=C/C(=O)N2CCN(CC(=O)N3CCCC3)CC2)cc(OC)c1OC,inactive
6,CC(C)CCCC(C)NC(C)C (stereo not given),inactive
7,CC(=O)O[C@H]1CC[C@@]2(C)C(=CC[C@H]3[C@@H]4CC[C@H](C(C)=O)[C@@]4(C)CC[C@@H]32)C1,inactive
8,CCN(CC)CCOc1ccccc1OC,inactive
9,COC(=O)CCC(=O)CN,inactive
10,CC(C)CN(C[C@@H](OP(=O)(O)O)[C@H](Cc1ccccc1)NC(=O)O[C@H]1CCOC1)S(=O)(=O)c1ccc(N)cc1,inactive
11,N[C@@H](C(=O)N[C@@H]1C(=O)N2C(C(=O)O)=C(Cl)CC[C@H]12)c1ccccc1,inactive
12,O=C(NCCNCC(O)COc1ccc(O)cc1)N1CCOCC1 (stereo not given),inactive
13,CC(C)(C)C1(O)CCN2CC3c4ccccc4CCc4cccc(c43)C2C1 (stereo not given),inactive
14,COc1cc(Br)c(C[N+]2(CCOCCC3CCC4CC3C4(C)C)CCOCC2)cc1OC (stereo not given),inactive
15,CCCCCCCCCCCCCCCC(=O)OCC(COC(=O)CCCCCCCCCCCCCCC)OC(=O)CCCCCCCCCCCCCCC,inactive
16,CC1=C(/C=C/C(C)=C/C=C/C(C)=C/C(=O)Oc2c(C)c(C)c3c(c2C)CC[C@@](C)(CCC[C@H](C)CCC[C@H](C)CCCC(C)C)O3)C(C)(C)CCC1,inactive
17,CC(C)NCC(O)COc1ccccc1-n1cccc1 (stereo not given),inactive
18,C[N+](C)(CCCCCC[N+](C)(C)C1c2ccccc2-c2ccccc21)C1c2ccccc2-c2ccccc21,inactive
19,CC1CC(OC(=O)C(O)c2ccccc2)CC(C)(C)C1 (stereo not given),inactive
20,Cc1onc(-c2ccccc2)c1C(=O)N[C@@H]1C(=O)N2[C@@H]1SC(C)(C)[C@@H]2C(=O)O,inactive

row,Structure (SMILES),Potency
1,COc1ccc(CCNCC(O)COc2cccc(C)c2)cc1OC (stereo not given),inactive
2,C=CCOc1ccc(CC(=O)O)cc1Cl,inactive
3,CCCCC/C=C\C/C=C\C/C=C\CCCCC(=O)O,inactive
4,CN1CCC(CN2c3ccccc3Sc3ccccc32)C1 (stereo not given),inactive
5,CCCCCCCCCCCCCCCC(=O)O[C@@H]1[C@@H](O)[C@@H](O)[C@@H]([C@H](NC(=O)[C@@H]2C[C@@H](CCC)CN2C)[C@H](C)Cl)O[C@@H]1SC,inactive
6,CCC(C)C(C(=O)OCC[N+](C)(CC)CC)c1ccccc1 (stereo not given),inactive
7,CCCCC(=O)OCC(=O)[C@]1(O)Cc2c(O)c3c(c(O)c2[C@@H](O[C@H]2C[C@H](NC(=O)C(F)(F)F)[C@H](O)[C@H](C)O2)C1)C(=O)c1c(OC)cccc1C3=O,inactive
8,O=C(CO)[C@@H](O)[C@H](O)[C@@H](O)C(=O)O,inactive
9,C=CC1=C(C)C2=CC3=NC(=C(CC(=O)[O-])C4=NC(=C(C)C4=C([O-])[O-])C=c4[n-]c(c(C)c4CC)=CC1=N2)C(CCC(=O)[O-])C3C.[Cu+2].[Na+].[Na+].[Na+] (stereo not given),inactive
10,C=CCNC1=C2C[C@@H](C)C[C@H](OC)[C@H](O)[C@@H](C)/C=C(\C)[C@H](OC(N)=O)[C@@H](OC)/C=C\C=C(/C)C(=O)NC(=CC1=O)C2=O,inactive
11,COc1cc(C)c(/C=C/C(C)=C/C=C/C(C)=C/C(=O)O)c(C)c1C,inactive
12,CS(=O)(=O)Nc1cc2occ(NC=O)c(=O)c2cc1Oc1ccccc1,inactive
13,C[C@]12CCC(=O)C[C@@H]1CC[C@@H]1[C@@H]2CC[C@]2(C)C=CC[C@@H]12,inactive
14,CCOC(=O)c1c[nH]c2cc(OCC(C)C)c(OCC(C)C)cc2c1=O,inactive
15,CC(C)(S)[C@@H](N)C(=O)O,inactive
16,COc1cc2c(cc1OC)[C@@H](c1ccccc1)CN(C)CC2,inactive
17,CO[C@H]1C[C@@H]2CC[C@@H](C)[C@@](O)(O2)C(=O)C(=O)N2CCCC[C@H]2C(=O)O[C@H]([C@H](C)C[C@@H]2CC[C@@H](OCCO)[C@H](OC)C2)CC(=O)[C@H](C)/C=C(\C)[C@@H](O)[C@@H](OC)C(=O)[C@H](C)C[C@H](C)/C=C/C=C/C=C/1C,inactive
18,CCCC(=O)Nc1ncnc2c1ncn2[C@@H]1O[C@@H]2COP(=O)(O)O[C@H]2[C@H]1OC(=O)CCC,inactive
19,CO[C@@]1(NC(=O)C2SC(=C(C(N)=O)C(=O)O)S2)C(=O)N2C(C(=O)O)=C(CSc3nnnn3C)CS[C@@H]21 (stereo not given in full),inactive
20,CN=C(NC)NCc1ccccc1,inactive
